Out of some 13,000 compounds screened, about 3,200 (25%) showed an effect of 50% or more. The list shows a part of the results.

This note sets out measurements from paper PMC4552634, “A New Set of Chemical Starting Points with Plasmodium falciparum Transmission-Blocking Potential for Antimalarial Drug Discovery” (PLoS ONE, 2015).

This experiment deals with P. falciparum stage V gametocytes. On the set-up: BacTiter-Glo ATP luminescence viability of purified stage V gametocytes in 384-well plates, per cent inhibition versus DMSO. The following applies: 48 h, 5 µM; inhibitor.
`O=c1cc(NCCCNC2CCOc3c(I)cc(Cl)cc32)[nH]c2ccccc12` (stereo not drawn) [TCMDC-139489]: the % Inhibition (commonly the drop in the measured response relative to a control, in per cent) is recorded as -10.52%. The same measure for `NC(=O)c1cc2nc(Nc3ccc(F)cc3)nc(Nc3ccc(S(N)(=O)=O)cc3)c2[nH]1` [TCMDC-137043]: -45.2%.

`COCCNCc1cccc(-c2ccc3nccc(Nc4cc(O)ccc4C)c3c2)c1` [TCMDC-138480]: the “% Inhibition” value is recorded as 40.94%. As for `COc1ccc2nc(C)cc(Nc3ccc(Oc4ccc5ccccc5c4Cl)c(Cl)c3)c2c1` [TCMDC-124244], the figure is 45.95%; as for `CN1CCC(C(=O)Nc2cccc(-c3ccc(-c4nc5ccc(F)cc5[nH]4)cc3)c2)CC1` [TCMDC-132185], 12.21%. The same measure for `COCCNCc1ncsc1-c1ccc2c(Nc3cc(O)ccc3C)ccnc2c1` [TCMDC-138465]: -33.69%; for `CN(C)CCCOc1ccc(CN2CC[C@H](NC(=O)c3ccc(Cl)c(Cl)c3)C2)cc1Br` [TCMDC-140283]: 16.89%. Consider `Cc1cc(Nc2ccc(Oc3ccc(Cl)cc3)cc2)nc(N)n1` [TCMDC-138073], for which the “% Inhibition” value is -5.729%. The same measure for `CCc1cn2c3c(cc(C(=O)N[C@@H](Cc4ccccc4)[C@H](O)CNC4CCCC4)cc13)N(C)S(=O)(=O)CC2` [TCMDC-135803]: 56.31%; for `CS(=O)(=O)c1ccccc1CNC(=O)c1cccc(-c2ccc(-c3nc4cc(C(F)(F)F)ccc4[nH]3)cc2)c1` [TCMDC-132506]: -36.65%; for `COCCN1CCN(Cc2cccc(-c3ccc(-c4nc5ccccc5[nH]4)cc3)c2)CC1` [TCMDC-133023]: -14.55%. In the case of `CCNc1cc(C(=O)N[C@@H](Cc2ccccc2)[C@H](O)CNC23CCC(CC2)CC3)cc(N2CCCCS2(=O)=O)c1` [TCMDC-135390], the “% Inhibition” value is 43.97%. The same measure for `COc1ccc2ncc(F)c(CCN3CC[C@@H](CNCc4ccc5c(c4C)OCCO5)C3)c2n1` [TCMDC-136057]: 40.7%. Take `Cc1ccc(NC(=O)c2ccc3ncccc3c2)cc1OC1CCN(Cc2ccco2)C1` (stereo not shown) [TCMDC-133985]: the “% Inhibition” value is listed as 61.5%.

`O=C(Nc1ccc(OC2CCN(Cc3ccc(F)cc3)CC2)c(Cl)c1)c1ccco1` [TCMDC-133750]: the “% Inhibition” value was determined as 24.88%. As for `COc1ccccc1CCNc1nc(C)cc(N[C@@H](CC(C)C)C(=O)NCc2cccs2)n1` [TCMDC-134806], the “% Inhibition” value is 64.45%. With `Cc1noc(C)c1-c1cccc(CNCc2cccc(-c3ccc(-c4nc5cccc(C)c5[nH]4)s3)c2)c1.O=C(O)C(F)(F)F` [TCMDC-133059], the “% Inhibition” value was -9.203%. As for `O=C(Nc1cccc(CN2CCCN(Cc3cccc(O)c3)CC2)c1)c1ccc(Cl)c(Cl)c1` [TCMDC-141831], the figure is -42.16%; as for `CC(C)NCc1ccc(-c2ccc(CN3CCCC(c4ccccc4)C3)cc2)c(C(=O)NC2Cc3ccccc3C2)c1` (stereo not shown) [TCMDC-134700], 9.317%. The same measure for `Cc1cccc(-c2nn(-c3ccccc3)c3[nH]c(=O)c(CN4CCSCC4)cc23)c1` [TCMDC-124897]: 84.44%; for `Cc1cc(NN=Cc2ccccn2)c2cc(C(F)(F)F)ccc2n1` [TCMDC-142022]: 35.2%. The same measure for `NCC1(c2nc(-c3ccc(Cl)c(O)c3)c(-c3ccncc3)[nH]2)CCCCC1` [TCMDC-141154]: 57.41%; for `Cc1cccc2nc(-c3ccc(-c4cccc(NC(=O)C(C)CN5CCN(C)CC5)c4)s3)[nH]c12` (stereo not shown) [TCMDC-137155]: -49.23%; for `Cc1ccc(C(=O)Nc2cccc(CN3CCCN(Cc4ccc(O)cc4)CC3)c2)s1` [TCMDC-141858]: 30.58%. As for `CCN1CCN(Cc2ccc(-c3ccc(NS(=O)(=O)c4cccc5cccnc45)cc3)cc2)CC1` [TCMDC-136479], the “% Inhibition” value was -5.672%.

Turning to `N#Cc1ccc(C(=O)NC2CCN(CCCCCNC(=O)/C=C/c3ccc(Cl)c(Cl)c3)CC2)cc1` [TCMDC-135837], the “% Inhibition” value is recorded as 78.66%. As for `O=C(Nc1ccc(Cn2ncc(N3CCCNCC3)c(Cl)c2=O)cc1)Nc1ccc(C(F)(F)F)cc1` [TCMDC-133328], the figure is -22.6%. As for `CCC[C@@H]([C@@H](CC(C)C)C(=O)N[C@@H](CCCCNC(=O)c1cccc(OC)c1)C(=O)Nc1nccs1)N(O)C=O` [TCMDC-137305], the figure is 57.38%; as for `Cc1cc(-c2nc3ccc(C(=N)N)cc3[nH]2)c(C)cc1-c1nc2ccc(C(=N)N)cc2[nH]1` [TCMDC-137798], 92.7%. For the compound `C=CCN1C(=O)CN(S(=O)(=O)c2ccc(-n3nc(C)cc3C)cc2)C1=S` [TCMDC-131799], the “% Inhibition” value was -1.195%. The same measure for `Cc1cc(N[C@@H](Cc2ccccc2)C(=O)NCc2cccc(F)c2)nc(NCCc2ccc(F)cc2)n1` [TCMDC-134785]: 98.48%.

On to `COc1ccccc1CNC(=O)c1cc(Br)cc(N2CCN(c3ccncc3)CC2)c1` [TCMDC-135151], for which the “% Inhibition” value is 104.3%. As for `O=S(=O)(Nc1cccc(CCN2CCC(N3CCCCC3)CC2)c1)c1ccc(Oc2ccccc2)nc1` [TCMDC-134073], the figure is 14.52%. Regarding `Cc1[nH]c2ccccc2c(=O)c1Br` [TCMDC-137427], the “% Inhibition” value stood at 12.8%. Turning to `CN(/N=C/c1ccc(Cl)cc1)c1nc(NCCc2ccc(O)cc2)nc(N2CCNCC2)n1` [TCMDC-138544], the “% Inhibition” value is on record as 44.17%. For `CCc1c[nH]c2c(N3CCCCS3(=O)=O)cc(C(=O)N[C@@H](Cc3ccccc3)[C@H](O)CNCc3cccc(OC)c3)cc12` [TCMDC-134127], the “% Inhibition” value is recorded as -6.303%.

Take `C/C=C1/CN2CC[C@H]1C[C@H]2[C@H](O)c1ccnc2ccc(O)cc12` [TCMDC-138167]: the “% Inhibition” value is on record as 19.07%. The same measure for `Cc1cccc2[nH]c(-c3ccc(-c4cccc(NC(=O)Nc5ccc6c(c5)OCO6)c4)cc3)nc12` [TCMDC-133166]: -1.928%. In the case of `CCCCCCCN(CCCCCCC)CCNc1cc(C)nc2ccccc12` [TCMDC-137555], the “% Inhibition” value was 59.52%. As for `O=c1[nH]c2c(c(O)c1[N+](=O)[O-])CCC2` [TCMDC-131385], the figure is -1.405%; as for `Cc1nc(N)nc(N)c1OCc1cccc2ccccc12` [TCMDC-131357], -0.5645%; as for `N=C(N)NCCN(Cc1ccccc1)c1ccccc1` [TCMDC-131837], 26.01%.

With `CN1CCC(NCc2cccc(-c3ccc(S(=O)(=O)NCCc4ccccn4)c(F)c3)c2)CC1` [TCMDC-132220], the “% Inhibition” value worked out at 17%. The same measure for `CC1CCCCN1CCCNC(=O)c1cccc(-c2cc3cc(Cl)c(Cl)cc3[nH]2)c1` (stereo not shown) [TCMDC-141291]: -28.41%. The same measure for `COc1ccc(NC(=O)Nc2cccc(-c3cccc(-c4nc5ccc(F)cc5[nH]4)c3)c2)cc1` [TCMDC-133249]: -8.23%; for `CN1CCN(c2ccc(Cl)cc2NC(=O)C2COc3ccccc3O2)CC1` (stereo not shown) [TCMDC-124321]: 9.444%; for `Cc1cccc2nc(-c3ccc(-c4cccc(CNCCNC(=O)c5ccnn5C)c4)s3)[nH]c12.O=C(O)C(F)(F)F` [TCMDC-133015]: -0.5354%. For `O=C(/C=C/c1ccc(Cl)c(Cl)c1)NCCCCN1CCC(c2c[nH]c3ccccc23)CC1` [TCMDC-139333], the “% Inhibition” value is -7.285%. As for `NC(N)=Nc1nc(-c2cccc(NC(=O)NCc3ccc(OC(F)(F)F)cc3)c2)cs1` [TCMDC-139556], the figure is 86.49%; as for `CS(=O)(=O)NCCCNCc1cccc(-c2cccc(-c3nc4cc(C(F)(F)F)ccc4[nH]3)c2)c1.O=C(O)C(F)(F)F` [TCMDC-133086], -10.1%; as for `O=C(C=Cc1ccccc1)Nc1ccc(C#CC=Cc2ccc(NC(=O)C=Cc3ccccc3)cc2)cc1` [TCMDC-125718], -11.21%. Regarding `CN(C)CC(=O)Nc1ccc(Nc2nccc(NCC(O)c3ccccc3)n2)cc1` (stereo not drawn) [TCMDC-136466], the “% Inhibition” value is -80.24%. The same measure for `CCCN1CCN(CCCCNc2c3ccccc3nc3ccccc23)CC1` [TCMDC-137576]: 93%; for `O=C(NC1CCN(CCN2CCC(c3cn(CCO)c4ccccc34)CC2)CC1)c1ccc(-c2ccc(C(F)(F)F)cc2)cc1` [TCMDC-138871]: 111.6%.

Turning to `Oc1ccc(CN2CCC(N3CCN(CCc4ccccc4)CC3)C(O)C2)cc1Cl` (stereo not shown) [TCMDC-124627], the “% Inhibition” value was 21.13%. The same measure for `O=C(CCCCCNC(=O)c1ccc(O)c(-c2ccc(Cl)c(Cl)c2)c1)NCCN1CCCC1` [TCMDC-140826]: -20.01%; for `S=C(NCC1CCCCC1)NC1CCC(CN2CCC(c3c[nH]c4ccccc34)CC2)CC1` (stereo not shown) [TCMDC-140181]: 104.2%; for `O=C(NCc1ccc2c(c1)OCO2)c1nn(CCN2CCC(N3CCCC3)CC2)cc1-c1ccc(Cl)c(Cl)c1` [TCMDC-141908]: -16.74%. For `CCCS(=O)(=O)c1nc(S(=O)(=O)c2ccc(Cl)cc2)c(N2CCCCC2)s1` [TCMDC-124768], the “% Inhibition” value is reported as -49.43%.

With `CC(C)Cn1cc(C2CCN(CCN3CCC(CNC(=O)c4ccc(NC(=O)c5cc(Cl)cc(Cl)c5)cc4)CC3)CC2)c2ccccc21` [TCMDC-138868], the “% Inhibition” value is given as 108.5%.

As for `CN(C)CCN1CCN(Cc2cccc(-c3csc(-c4nc5ccccc5[nH]4)c3)c2)CC1` [TCMDC-133793], the “% Inhibition” value was 29.26%.

Regarding `COc1ccc(C(=O)CCC(=O)N(Cc2ccc(-c3ccc(CNCc4cccnc4)cn3)cc2)C2CCN(Cc3ccccc3)CC2)cc1F` [TCMDC-141504], the “% Inhibition” value was 91.04%. In the case of `CC(=O)C1(c2ccccc2)CCN(CCC2(c3ccc(Cl)c(Cl)c3)CN(C(=O)Nc3cccc(C(F)(F)F)c3)CCO2)CC1` (stereo not shown) [TCMDC-135342], the “% Inhibition” value worked out at 34.05%.

For `N#Cc1ccc(/C=C/C(=O)NCCCCCN2CCN(C(=O)Nc3ccc(Cl)c(C(F)(F)F)c3)CC2)cc1` [TCMDC-136098], the “% Inhibition” value is -6.45%. For the compound `NC(=O)c1cccc(-n2ccc3cc(CNC4Cc5ccccc5C4)ccc32)c1` [TCMDC-133416], the “% Inhibition” value is listed as 99.63%. As for `Oc1cc(Nc2ccnc3cc(I)ccc23)c(F)cc1Cl` [TCMDC-138386], the figure is -3.325%.

As for `C=C1C(C(=O)OCC)=CN(CC)c2cc(O[C@@H]3CCN(C(=O)OC(C)(C)C)C3)ccc21` [TCMDC-135647], the “% Inhibition” value was determined as 15.51%.
